# Over roughly 16,000 sequences, “Z-score” has its median near -0.37; the highest 2% begin near 3.2. The list comes from a sample in which the highest values are over-represented; it also holds similar and randomly drawn sequences.
# Test system: RBM10 RRM1-ZnF (GST-tagged construct)
# Test: RNAcompete 7-mer binding Z-score; higher = stronger binding preference
# Protocol: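 RNAcompete: 20 pmol GST-tagged RBM10 RNA-binding constructs were incubated with a designed RNA pool of about 241,000 sequences up to 41 nt (1.5 nmol) on glutathione beads for 30 min at 4 °C and washed. Bound RNAs were identified by microarray hybridisation. Each RNA 7-mer is scored by a one-sided Z-score of its enrichment, computed over probes that contain the 7-mer within longer pool sequences.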
row,Sequence,RNAcompete 7-mer binding Z-score
1,AACGACU,-0.457
2,GGUGAGA,2.57
3,CUGGAUC,-0.311
4,GGUAGAG,3.37
5,GGGUGUG,3.76
6,GGUAGCC,0.784
7,GAUAAGU,0.313
8,GGGGGUG,4.02
9,CCAGUCC,-0.789
10,UGGGGGG,4.02
11,ACGGUGG,2.76
12,CGGGAAU,1.68
13,CAAUGGG,2.34
14,CCCACUG,-0.483
15,GGAUAGA,2.61
16,CAUGGAG,1.48
17,UGGGUCU,1.12
18,CAAGGGA,2.42
19,GUUUGUG,0.865
20,GAGCGGU,1.72
21,UAGGGGU,3.9
22,ACGGGAU,2.02
23,UCGGGUU,1.12

row,Sequence,RNAcompete 7-mer binding Z-score
1,CACAUGU,-0.448
2,AAUGCGC,-0.428
3,GUCGCUA,-0.243
4,GUUCUAA,-0.552
5,AAAGGGA,4.42
6,AGUGGAC,1.34
7,CCCCCAU,-0.448
8,UCCAGUU,-0.639
9,AAGGGCG,3
10,GAGCUGA,0.417
11,AGCCUUU,-1
12,UUAUCGG,-0.171
13,GGAUGUA,1.7
14,UCUGACG,-0.535
15,AAAAAGG,2
16,UGGAGGA,2.87
17,ACUCUCG,-0.785
18,GGGUAGU,3.11
19,GAGUGGC,1.53
20,GGGAUGU,3.21
21,AUAGAAU,-0.132
22,AACAACC,-0.72
23,AUGGGGC,2.81

row,Sequence,RNAcompete 7-mer binding Z-score
1,UUUGCGU,-0.642
2,GAUACGU,-0.022
3,UCGGGUA,1.4
4,UAGAAGG,3.12
5,UAAGGCU,0.183
6,GGAAGGC,2.63
7,GUUUUAC,-0.591
8,AGGAACC,-0.139
9,UCUAAGG,-0.00896
10,AGUCUAC,-0.584
11,GAUUGGG,3.62
12,CCGCUCC,-0.474
13,UGUUGUC,-0.574
14,CGAGCGG,3.69
15,GACAGCC,-0.539
16,CUGCUAU,-0.691
17,AAGAGCG,0.836
18,UAGGAGA,1.94
19,GAUGGUA,2.28
20,GUUUCGA,-0.396
21,CGGGGUC,2.14
22,UGGGUAU,2.37
23,AAUUCAG,-0.496

row,Sequence,RNAcompete 7-mer binding Z-score
1,CGGGAGA,1.24
2,AAAAGGU,2.33
3,AUGAGGG,3.84
4,ACAGGGA,3
5,UGGAUUC,-0.0414
6,GAAAAGG,4.26
7,UAGCGAG,0.826
8,AAGGUGG,4.39
9,GAGGGAU,3.16
10,CCAAUCU,-0.802
11,GGGCGAA,2.22
12,AGGUAGG,3.53
13,AAAGGAG,3.8
14,CAGGGCG,2.02
15,AAGGGCU,1.62
16,UGCGGGC,1.13
17,UGGGUAA,2.97
18,GGUUUUG,2.03
19,AAAGGUA,3.05
20,AAUGCCC,-0.613
21,AUGAGGC,0.969
22,UAGGGAG,3.25
23,GCAGGGG,3.32

row,Sequence,RNAcompete 7-mer binding Z-score
1,GGGAGUA,2.53
2,GGAGGAA,2.93
3,UCUUGAA,-0.785
4,GGGGGAC,2.25
5,GAAAAAG,1.49
6,AUUAAGG,1.2
7,CCGGGUG,1.47
8,UCCAGAG,-0.35
9,GAGGGUG,3.75
10,UGGGGCA,3.56
11,GUUUCAC,-0.597
12,ACUGCUG,-0.675
13,AGGGUGU,3.11
14,GCUUCCC,-0.665
15,GGAACGG,4.07
16,AGGGUCA,1.14
17,UUUAGGG,1.65
18,UACGAGU,-0.155
19,AUGGAAG,3.6
20,AUGGGAA,3.97
21,GUCCAUU,-0.818
22,GCAUGGC,0.176
23,AGGCGCA,0.0528

row,Sequence,RNAcompete 7-mer binding Z-score
1,AGGUAUG,2.16
2,AGGGAAA,4.7
3,AUGGAGU,2.63
4,CAGCGUC,-0.623
5,GAGGGCA,2.12
6,GGCGCAU,0.183
7,GUGGGCC,1.46
8,CUUCGGC,-0.759
9,GCCAGAC,-0.386
10,AGAGCGC,-0.568
11,AGCAUGA,-0.119
12,GAAGGGU,4.19
13,AAAUGGA,3.63
14,UGAGGUA,1.97
15,CCGGGGU,2.08
16,UAGGAAG,1.72
17,GGGUGAA,3.87
18,CGAGGUA,1.57
19,GAGAAUC,0.0593
20,UUUCGUA,-0.779
21,GCUUGUC,-0.665
22,CUUUAUG,-0.763
23,AAUCGAA,-0.181

row,Sequence,RNAcompete 7-mer binding Z-score
1,AUGGACA,1.95
2,CUGUCGG,-0.305
3,GCGGGUA,2.88
4,ACUCUUU,-0.844
5,UAGGGAC,1.79
6,AGUCCCA,-0.714
7,AUUGGGG,3.01
8,GAGGGUC,1.44
9,AGAAAGG,4.58
10,GGGAAGA,3.86
11,ACGAGGG,3.35
12,AUAAAGG,1.64
13,AAGGUGU,2.55
14,UAGGGGC,2.25
15,GAAGGAA,4.56
16,AGGAAGU,1.06
17,GGGAGCC,0.917
18,UGGGAUA,3.05
19,UGACACG,0.0138
20,GGGUGGC,2.89
21,GAUAGGG,4.05
22,CGAAAGG,2.19
23,CAGUGAG,0.706

row,Sequence,RNAcompete 7-mer binding Z-score
1,UGGGUGU,3.53
2,UCACUUA,-0.724
3,CUGGAGA,0.501
4,AUGGUAG,2.74
5,AAGGUGC,2.39
6,GGCUUAA,-0.0122
7,AAGGAGG,4.7
8,AGUGGGU,3.49
9,GUGUCCA,-0.457
10,CACUAGC,-0.633
11,GGAUGGC,2.58
12,UGGGAUU,1.9
13,AAUGGGC,2.5
14,ACGGGUA,2.05
15,UGGUUAG,2.24
16,GGUUAGG,4.59
17,UAUGGGA,2.85
18,UCGAAGC,-0.36
19,UCUGGGU,0.81
20,GGGUAUC,2.04
21,AGGGUGA,4.19
22,UGGGAGU,2.27
23,UGCUUGA,-0.737
